In PubChem BioAssay AID1578 (Sanford-Burnham Center for Chemical Genomics, 2009) one finds inhibition data, which are given here for 94 compounds.

Out of some 290,000 compounds screened, about 3,000 (1%) were called active. Cut-off read from the data, not from the text of the source: active = inhibition mostly above about 36% (no sharp cut-off); inactive = mostly below about 34%. The entries come from a sample that favours actives as a whole.

As usually defined, the inhibition is the change of the read-out against control, counted positive when it falls.

This experiment can be described thus: NOD1 signaling inhibitors, primary screen, cell-based, luminescence, uHTS (AID 1578).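 Note: HEK-293T reporter cells stimulated with the NOD1 agonist gamma-tri-DAP.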 Conditions: NOD1-driven NF-kB luciferase reporter cells, at 4 µM, active compounds read high. A general note: A reporter such as luciferase makes a cellular process visible.
As to `O=c1oc2ccccc2cc1-c1cn(-c2ccccc2)c(=S)[nH]1`, the inhibition was 98.5% (active).
The result for `C=CCn1c(=O)c2c(nc3n2CCS3)n(C)c1=O` reads 5.1% (inactive).
The result for `CCOC(=O)Cn1cncc1-c1ccc([N+](=O)[O-])cc1` reads 10.5% (inactive); that for `CCOc1ccc(CCNC(=O)c2cc3sccc3n2C)cc1OCC`, 26.3% (inactive); that for `COC(=O)c1sc(N2CCN(c3ccc(Cl)cc3)CC2)nc1N`, 66.9% (active).
The result for `Cc1ccc(C2=Nn3c(COc4ccc(Cl)cc4)nnc3SC2CC(=O)O)cc1` (centres undefined) reads 3.6% (inactive); that for `Cc1cc(C)cc(C(=O)NCc2ccc3c(c2)OCO3)c1`, -31% (inactive); that for `CCc1ccc(-c2nn(-c3ccccc3)cc2C2SCC(=O)N2Cc2ccco2)cc1` (centres undefined), 11.4% (inactive).
For `Cc1cccn2c(=O)c(C=Nc3c(C)n(C)n(-c4ccccc4)c3=O)c(N3CCCC3)nc12`, the inhibition is -3.8% (inactive).
The result for `CC(C)(C)C1=NN(c2ccc([N+](=O)[O-])cc2)C(c2ccccc2)C1` (centres undefined) reads -37.3% (inactive).
As for `CCNC(=S)N/N=C/c1cn(Cc2ccc(F)cc2)c2ccccc12`, the inhibition was 10.8% (inactive).
The result for `O=S1(=O)CCC(S(=O)(=O)N2CCCCCC2)C1` (centres undefined) reads 98.1% (active); that for `O=C(Nc1nccs1)c1cn2ccccc2n1`, 22.8% (inactive).
The result for `Cc1ccc(C(=O)Cn2c(C)cc(C)c(C#N)c2=O)cc1` reads -3.5% (inactive); that for `Cc1nc2ccc(NC(=O)c3ccc(S(=O)(=O)N(C)c4ccccc4)cc3)cc2s1`, 17.6% (inactive); that for `Cc1nc([N+](=O)[O-])c(Br)n1CC(=O)c1ccc(Br)cc1`, 44.8% (inactive).
The result for `COc1ccc(-c2nnc(SCC(=O)N(Cc3ccccc3)C(C)(C)C)o2)cc1OC` reads 58.8% (active).
On to `Cc1ccc(C)c(OCC(=O)Nc2ccc(S(=O)(=O)Nc3ncccn3)cc2)c1`, for which the inhibition is -12.1% (inactive).
The result for `CC1CCc2nc(NC(=O)C3CC3)sc2C1` (centres undefined) reads -43.5% (inactive); that for `CC(C)(C)N=C1NN=C(c2cc3ccccc3o2)CS1`, -38.4% (inactive); that for `CCS(=O)(=O)c1ccc(OC)c(N=Nc2ccc(O)c3ncccc23)c1`, 24.1% (inactive).
As to `O=C(NCCCN1CCCC1=O)[C@H](CSCc1ccccc1)N1Cc2ccccc2C1=O`, the inhibition is 1.9% (inactive).
Take `CCOC(=O)CC1C(=O)NCCN1C(=O)COc1ccc(C(C)(C)C)cc1` (centres undefined): the inhibition was -17.7% (inactive).
The result for `Cc1cc(/C=N/Nc2nc(N)ncc2[N+](=O)[O-])c(C)n1-c1cccc(C(F)(F)F)c1` reads -14.7% (inactive); that for `O=C(NCCCNC(=O)c1c(F)cccc1F)c1c(F)cccc1F`, 1.4% (inactive); that for `Clc1ccc(-n2nnc(-c3cccnc3Cl)n2)cc1Cl`, -3% (inactive).
The result for `CCSC(=S)c1c(C)[nH]n(-c2ccccc2)c1=O` reads 1.7% (inactive).
The result for `Cc1cccc2nc(CSc3nc4[nH]ncc4c(=O)n3-c3ccccc3Cl)cc(=O)n12` reads 6.5% (inactive).
For `Nc1c(-c2ccccc2)c(CSc2nc3ccccc3[nH]2)nn1-c1cccc(Cl)c1`, the inhibition is 79.7% (active).
As to `CC(C)(C)c1ccc(C(=O)n2cnc3ccccc32)cc1`, the inhibition was -13.4% (inactive).
On to `COc1cc(C(=O)Nc2sc(C)c(C)c2C(=O)O)cc(OC)c1OC`, for which the inhibition is -18.1% (inactive).
The result for `CC(C)(C)OC(=O)N1CCC(CC2CC(c3cccc(Br)c3)=NO2)(C(=O)O)CC1` (centres undefined) reads -12.7% (inactive).
Turning to `COc1ccc(-c2nc3c4c(ncn3n2)-c2ccccc2CC42CCCC2)cc1`, the inhibition was -3.6% (inactive).
The result for `O=C(Cc1ccc(Br)cc1)OCC(=O)N1CCc2ccccc2C1` reads -12.8% (inactive); that for `CCc1nnc(NC(=O)c2ccc(S(=O)(=O)N3CCc4ccccc4C3)cc2)s1`, -1.9% (inactive); that for `CCc1ccc(NC(=O)c2cc(CC(C)C)on2)cc1`, -39.3% (inactive).
Regarding `COc1ccc(C(=O)Oc2ccc(N(C)S(=O)(=O)c3ccccc3)cc2)cc1[N+](=O)[O-]`, the inhibition was 8.9% (inactive).
For the compound `CC(C)(C)c1nnc(N/N=C/c2ccccc2O)n(N)c1=O`, the inhibition was -45.8% (inactive).
`CC(C)=CC1C=C(C)C(C)C2C(=O)NNC(=O)C12` (centres undefined): the inhibition was 10.4% (inactive).
Turning to `COc1ccc(C(=O)O)cc1NC(=S)NC(=O)Cc1ccc(Cl)cc1`, the inhibition was -11.2% (inactive).
As for `Cc1cc(C)nc(SCC(=O)Nc2ncc(C(F)(F)F)cc2Cl)n1`, the inhibition is -28.9% (inactive).
The result for `COc1ccc(CNC(=O)CSc2nc3ccc(C)cc3[nH]2)cc1OC` reads 0.6% (inactive); that for `O=c1c(Cc2ccc(F)cc2)c(O)ccn1C1CC1`, 51.7% (active).
The result for `O=C(O)c1ccc2c(c1)ncn2C1CCCCC1` reads -10.3% (inactive); that for `Cc1cc(C)c(NC(=O)C(C)N2CCCCCC2)c(C)c1` (centres undefined), 39.1% (inactive).
In the case of `CCN(CC)S(=O)(=O)c1ccc(S(=O)(=O)N2CCN(C(=O)c3ccco3)CC2)cc1`, the inhibition was -3.5% (inactive).
The result for `Cc1ccc2[nH]cc(/C=C/c3cc[n+](C)cc3)c2c1` reads 4.2% (inactive); that for `CCc1ccc(N(CC(=O)N2CCN(Cc3ccccc3)CC2)S(C)(=O)=O)cc1`, -32.3% (inactive); that for `Cc1ccc(NC(=S)NNc2ncc(C(F)(F)F)cc2Cl)cc1`, 36.4% (inactive).
The result for `CCOC(=O)N1CCN(C(=O)c2ccc3c(c2)N(Cc2ccc(C)cc2)CCS3)CC1` reads 45.5% (inactive); that for `C=CCOc1ccc(C(=O)/C=C2/C(=O)Nc3ccccc32)cc1`, 1.1% (inactive).
As for `Brc1ccc(OCc2ccccc2)c(CNCc2ccncc2)c1`, the inhibition was 44.1% (inactive).
On to `Cc1ccc2c(c1)Oc1ccc([N+](=O)[O-])cc1C(=O)N2`, for which the inhibition is -16.6% (inactive).
The result for `CCN1C(=O)/C(=C/c2nc3ccccc3c(=O)[nH]2)c2ccccc21` reads 21.1% (inactive); that for `CC(=O)OC1C2CCC1C([N+]1(C)CCCCC1)CC2` (centres undefined), -31.7% (inactive); that for `N#C/C(C(N)=O)=c1/ccc2c(c1)N1C3=C(CCCC3)CC3CCCCC31N=2` (centres undefined), 86.2% (active).
The result for `Cc1[nH][nH]c(=O)c1C(c1c(C)[nH][nH]c1=O)c1cn(Cc2cccc3ccccc23)c2ccccc12` reads 10.6% (inactive); that for `Cc1ccc(NC(=S)NNC(=O)c2ccc(N3CCOCC3)c([N+](=O)[O-])c2)cc1C`, -2.1% (inactive); that for `O=C(CN1CCCN(S(=O)(=O)c2ccc(F)cc2)CC1)Nc1c(Cl)cccc1Cl`, -4.7% (inactive).
For the compound `CNc1ccccc1C(C)(C)c1cc(-c2cccc(Br)c2)no1`, the inhibition was 18.9% (inactive).
The result for `Cc1cc(C)c(S(=O)(=O)c2ccccc2)c(N2CCOCC2)n1` reads -15.6% (inactive); that for `COc1ccc(CC(=O)Nc2cccnc2)cc1`, -8.6% (inactive); that for `Cc1ccccc1NC(=O)C1CCC(=O)N1` (centres undefined), 96.7% (active).
As for `CCc1nccn1Cc1cc(C=O)ccc1OC`, the inhibition is 15% (inactive).
On to `COc1ccc(C(=O)C[n+]2ccc(N)c(C)c2C)cc1`, for which the inhibition is 59.4% (active).
The result for `O=C(Cc1n[nH]c(=O)c2ccccc12)Nc1cccc(S(=O)(=O)N2CCCC2)c1` reads 0.5% (inactive); that for `CCOC(=O)C1=C(C)NC(=O)NC1c1cc2c(cc1Br)OCO2` (centres undefined), -20.8% (inactive); that for `COc1ccc(C2(C)NC(=O)N(CC3CCCCC3)C2=O)cc1` (centres undefined), 1.3% (inactive).
In the case of `CCCOC(=O)c1ccc(Cl)c(NC(=O)c2ccc(-c3ccccc3)cc2)c1`, the inhibition was 3.5% (inactive).
The result for `COc1ccc(-c2ncccc2OC(=O)C23CC4CC(CC(C4)C2)C3)cc1OC` reads -13.7% (inactive).
The result for `Cc1cccc(NC(=O)c2cccc(NC(=O)c3ccccc3)c2)n1` reads -35.6% (inactive); that for `CCOc1ccc(NC(=O)C2CCCN(S(=O)(=O)c3ccc4c(c3)CC(C)N4C(C)=O)C2)cc1` (centres undefined), -4% (inactive).
With `O=C(NCc1cn2ccccc2n1)c1ccc(Br)o1`, the inhibition was -10.7% (inactive).
As to `CCCCCCCCCC[n+]1cccc2c3ccccc3ccc21`, the inhibition was 64.2% (active).
For `COc1ccc(-c2cc3nc[nH]c(=O)c3s2)cc1`, the inhibition was -1.7% (inactive).
The result for `O=C1CCC(C(=O)Nc2ccccc2)N1` (centres undefined) reads -23% (inactive).
The result for `CCOC(=O)N1CCN(S(=O)(=O)/C=C/c2ccccc2)CC1` reads 9.2% (inactive).
The result for `COc1ccc(-c2noc(N3CCC(C(=O)NCCCN4CC(C)CC(C)C4)CC3)n2)cc1` (centres undefined) reads -3.9% (inactive).
With `CC(C)N(Cc1ccccc1)C(=S)Nc1ccccc1F`, the inhibition was -3.5% (inactive).
The result for `Cc1ccc2[nH]c3c(c2c1)CCNC3=O` reads -41.5% (inactive); that for `COc1ccc(NC(=O)C(NC(=O)c2ccc(C)cc2)c2ccccc2)cc1` (centres undefined), 62.7% (active); that for `Cn1c(SCC(=O)c2ccc(F)cc2)nnc1-c1ccccc1N`, -7.5% (inactive).
Take `Nc1nnc(SCc2c(F)cccc2Cl)s1`: the inhibition was -8.2% (inactive).
The result for `Cc1ccc(Oc2ccc(C(=O)NCc3ccncc3)cc2)cc1` reads 38.4% (active); that for `O=C(NCc1ccc2c(c1)OCO2)Nc1ccc([N+](=O)[O-])cc1`, -44.5% (inactive); that for `CCOc1ccc(NC(=O)C2CCCN(S(=O)(=O)c3cnc[nH]3)C2)cc1` (centres undefined), -9.3% (inactive).
On to `O=S(=O)(c1cccs1)N1CCN(S(=O)(=O)c2cccs2)CC1`, for which the inhibition was -16.1% (inactive).
The result for `CC(=O)c1c(O)c2ccccc2n(C2CCCCC2)c1=O` reads 57.4% (active); that for `CN1C(=O)c2cccc(NC(=O)CCc3ccccc3)c2C1=O`, -23% (inactive); that for `O=C(CCS(=O)(=O)c1ccccc1)Nc1ccccc1N1CCOCC1`, -9% (inactive).
The result for `COCc1[nH]nc2c1C(c1ccc(OC)c(OC)c1)C(C#N)=C(N)O2` (centres undefined) reads -5.1% (inactive); that for `Cc1oc(-c2cc(F)ccc2F)nc1CN1CCN(c2cnccn2)CC1`, -26% (inactive); that for `Oc1ccc2ccccc2c1/C=N/c1nccs1`, -6% (inactive).
The result for `CC(C)C(NC(=O)c1ccc(F)cc1)C(=O)NCC1CCCO1` (centres undefined) reads -6.2% (inactive).
